Each structure is given as a SMILES string. Results filed as inconclusive are left out. A call without a number means that no potency is given here. Active and inactive are the calls of the source. Calls follow the shape of the dose curve; as a rule, active = well fitted cell-killing curve with a large enough effect in the repeat runs; inconclusive = weak or mixed curves; inactive = flat fitted curve, though single readings scatter.

This experiment is described as follows: qHTS RealTime-Glo MT Cell Viability Assay in HepG2 cells - 8 hour (AID 1224873). Also: nearly all actives have a fitted effect of over 55% in size. Conditions: RealTime-Glo luminescence; series mostly up to 76.8 µM. The source says: National Center for Advancing Translational Sciences [NCATS]
NIH Chemical Genomics Center [NCGC]
U.S. Environmental Protection Agency [EPA]
National Institutes of Environmental Health Sciences [NIEHS]
National Toxicology Program [NTP]
U.S. Food and Drug Administration [FDA]
Measure of cell viability is critical in the cell-base assay. Analysis of cell viability is necessary for the characterization of cell responses to cytotoxic drugs and environmental stress. A RealTime-Glo MT Cell Viability Assay to monitor cell viability in real time of continues cell culture during 40 hours of compound treatment was used to screen Tox21 10K library compounds in HepG2 cells. The RealTime-Glo MT Cell Viability Assay is a nonlytic, homogeneous, bioluminescent method to measure cell viability in real time using a simple, plate-based method. The assay involves adding NanoLuc luciferase and a cell-permeant prosubstrate to cells in culture. Viable cells reduce the proprietary prosubstrate to generate a substrate for NanoLuc luciferase. This substrate diffuses from cells into the surrounding culture medium, where it is rapidly used by the NanoLuc Enzyme to produce a luminescent signal. The signal correlates with the number of viable cells, making the assay well suited for cytotoxicity studies.
Tox21 Assay Protocol Summary:
The mixture of HepG2 cell suspension and reagents were dispensed at 600cells/6 ul/well in 1536-well tissue culture treated black solid bottom plates using a Multidrop dispenser. After the assay plates were incubated at a 37 C/5% CO2 incubator for 5 hours, 23 nL of compounds dissolved in DMSO, positive and negative controls was transferred to the assay plate by a pintool work station. The plates were incubated at 37 C for 40 hours. The luminescence intensity were measured at 0h, 8h, 16h, 24h, 32h and 40h time points using ViewLux plate reader during compound treatment.
On to `NC(=O)C(Cl)(Cl)Cl`, for which the Potency entry was “inactive”.
Same read-out and setting: the entry for `C=CC(=O)OC` is “inactive”; for `O=C(CBr)c1ccccc1` it is “inactive”.
On the same count and under the same terms, the entry for `COP(=S)(OC)Oc1ccc([N+](=O)[O-])cc1Cl` is “inactive”; for `CCCCCCCCCC(=O)O[C@H]1CC[C@H]2[C@@H]3CCC4=CC(=O)CC[C@@H]4[C@H]3CC[C@]12C` it is “inactive”.
On the same count and under the same terms, the entry for `Clc1ccc(C2(Cn3cncn3)CC(Br)CO2)c(Cl)c1` (stereo not given) is “inactive”; for `CC(C)(Cl)[N+](=O)[O-]` it is “inactive”.
Turning to `CCCCCCCCCCOC(=O)c1ccccc1C(=O)OCCCCCCCCCC`, the Potency result was “inactive”.
The same measure, in the same setting: the entry for `O=C(O)CC(Cl)C(=O)O` (stereo not given) is “inactive”.
The same measure, in the same setting: the entry for `CC(=O)NC1CCSC1=O` (stereo not given) is “inactive”; for `BrCCCCBr` it is “inactive”.
The same measure, in the same setting: the entry for `c1ccoc1` is “inactive”.
In the case of `C=CC(=O)OCC(C)O` (stereo not given), the Potency entry was “inactive”.
On the same count and under the same terms, the entry for `Cc1ccc(-c2c(Cl)nc(C#N)n2S(=O)(=O)N(C)C)cc1` is “inactive”.
`C/C(=C\c1ccccc1)[N+](=O)[O-]`: the Potency entry is “inactive”.
As to `O=C=Nc1ccc(Cl)cc1`, the Potency result was “inactive”.
For the compound `Cl/C=C\C[N+]12CN3CN(CN(C3)C1)C2`, the Potency entry is “inactive”.
Same read-out and setting: the entry for `C=CCC1([C@H](C)CCC)C(=O)NC(=O)NC1=O` is “inactive”.
On the same count and under the same terms, the entry for `CC(Cl)C(C)Cl` (stereo not given) is “inactive”; for `O=S1(=O)OC(c2cc(Br)c(O)c(Br)c2)(c2cc(Br)c(O)c(Br)c2)c2ccccc21` it is “inactive”.
On the same count and under the same terms, the entry for `O=[N+]([O-])c1cc(C(F)(F)F)cc([N+](=O)[O-])c1Cl` is “inactive”.
Take `CO[C@@H]1[C@H](OC(=O)NC(=O)CCl)CC[C@]2(CO2)[C@H]1[C@@]1(C)O[C@@H]1CC=C(C)C`: the viability change, negative = cytotoxic was -0.3% [at 15.8 µM] (inactive).
Regarding `CCOP(O)OCC`, the Potency result was “inactive”.
On to `CCn1cc[n+](C)c1`, for which the Potency entry is “inactive”.
For `COc1cc(Cl)c(OC)cc1Cl`, the Potency result was “inactive”.
Turning to `CCOS(C)(=O)=O`, the Potency entry was “inactive”.
The same measure, in the same setting: the entry for `CCOC(=O)C(Cl)C(C)=O` (stereo not given) is “inactive”; for `COC(N)=O` it is “inactive”; for `CC(C)(C)C(O)C(Oc1ccc(Cl)cc1)n1cncn1` (stereo not given) it is “inactive”.
As to `ClCC(Br)CBr` (stereo not given), the Potency entry is “inactive”.
Regarding `O=[Se]=O`, the Potency entry was “inactive”.
Turning to `CC(Cl)Cl`, the Potency entry is “inactive”.
Turning to `CCOc1ccc(C(C)(C)COCc2cccc(Oc3ccccc3)c2)cc1`, the Potency entry was “inactive”.
On to `CCCN(CCC)c1c([N+](=O)[O-])cc(S(C)(=O)=O)cc1[N+](=O)[O-]`, for which the Potency result is “inactive”.
On to `Oc1ccc(Cl)c(Cl)c1Cl`, for which the Potency result was “inactive”.
Same read-out and setting: the entry for `CCCN(CC1CC1)c1c([N+](=O)[O-])cc(C(F)(F)F)cc1[N+](=O)[O-]` is “inactive”; for `Clc1cccc(SC2CCNCC2)n1` it is “inactive”.
Same read-out and setting: the entry for `CCc1ccc(C(=O)NN(C(=O)c2cc(C)cc(C)c2)C(C)(C)C)cc1` is “inactive”.
As for `CCCCN=C=O`, the Potency entry is “inactive”.
Same read-out and setting: the entry for `O=[N+]([O-])c1ccc(F)c([N+](=O)[O-])c1` is “inactive”.

The values above are taken from PubChem BioAssay (Tox21).
